Measured values: PubChem BioAssay (NCI)
Compounds without any hit were thinned out: in the full panel of roughly 79,000, 15% have a hit. No stated cut-off is given here; in the data, active means growth inhibition above about 70%; inactive means the rest.

Key:
[1] = NCI Yeast Anticancer Drug Screen. Data for the rad50 strain (AID 155);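 further: 0% = growth of vehicle-only cultures of the same strain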; conditions: S. cerevisiae rad50 strain growth inhibition; at 50.0 µM; stronger effect = higher value
How it was run: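 A DNA repair-deficient yeast mutant serves as the test organism; compound-induced growth inhibition is calculated against vehicle-treated cells.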

[2] = NCI Yeast Anticancer Drug Screen. Data for the mec2-1 strain (AID 157); conditions: S. cerevisiae mec2-1 strain, at 50.0 µM, stronger effect = higher value
How it was run: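 Each compound was tested on mec2-1 yeast, a strain altered in DNA damage repair or cell cycle control. Growth inhibition is reported relative to vehicle.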

[3] = NCI Yeast Anticancer Drug Screen. Data for the sgs1 mgt1 strain (AID 161);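 further: 0% = growth of cultures given vehicle only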; conditions: S. cerevisiae sgs1 mgt1 strain, at 50.0 µM, stronger effect = higher value
How it was run: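 Inhibition of yeast growth, normalised to vehicle-treated controls, is reported for a strain bearing genetic alterations in DNA damage repair.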

[4] = NCI Yeast Anticancer Drug Screen. Data for the cln2 rad14 strain (AID 165);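 further: 0% = growth equal to vehicle treated cultures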; conditions: S. cerevisiae cln2 rad14 strain, at 50.0 µM, stronger effect = higher value
How it was run: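 Test compounds were added to cln2 rad14 yeast cultures; inhibition of growth was then determined by comparison with vehicle treatment.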

[5] = NCI Yeast Anticancer Drug Screen. Data for the bub3 strain (AID 167); conditions: S. cerevisiae bub3 mutant strain, at 50.0 µM, stronger effect = higher value
How it was run: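 Inhibition values come from growth of compound-treated mutant yeast normalised to vehicle-treated controls.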

[6] = NCI Yeast Anticancer Drug Screen. Data for the mlh1 rad18 strain (AID 175); conditions: S. cerevisiae mlh1 rad18 strain growth inhibition; at 50.0 µM; stronger effect = higher value
How it was run: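 Inhibition values reflect reduced growth of mutant yeast versus vehicle-treated controls following compound exposure; the mutations affect DNA damage repair.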

Measured: growth inhibition

CCCC(=O)c1cc(-c2cc(C(=O)CCC)nc(N)n2)nc(N)n1
inactive: [1] 3.65% | [2] -3.4% | [3] 3.1% | [4] -15.9% | [5] -7.1% | [6] -0.4%

CCC(CCC(=O)O)C1CCCCC1 (stereo not drawn)
inactive: [1] 29.1% | [2] 20.9% | [3] 31.1% | [4] 45.9% | [5] 46.1% | [6] 13.2%

O=c1[nH]nc(Sc2ccccc2)c2nncn12
inactive: [1] 15.7% | [2] -1.05% | [3] -5.45% | [4] -16.6% | [5] -4.7% | [6] 24.6%

CCOc1cc(C)c2cccc(C)c2n1
inactive: [1] 17.1% | [2] -0.35% | [3] -13.6% | [4] 6.25% | [5] 2% | [6] 13.8%

O=c1[nH]c(-c2cccc(F)c2)nc2ccccc12
inactive: [1] 16.9% | [2] -10.9% | [3] 3.1% | [4] 19.2% | [5] -7.4% | [6] 10.2%

C[Si](C)(CCCOC(N)=O)COC(N)=O
inactive: [1] -15.2% | [2] -6.55% | [3] -18.4% | [4] -4.1% | [5] 4.8% | [6] -18.9%

CC1=CC2C(c3ccccc3)Nc3ccccc3N2C1=O (stereo not drawn)
inactive: [1] 32.6% | [2] 8.4% | [3] 10.2% | [4] 8.45% | [5] -8.65% | [6] -6.45%

CC(O)C(O)C(O)C(O)C(/C=N/Nc1ccccc1)=N/Nc1ccccc1 (stereo not drawn)
inactive: [1] 3.75% | [2] -14% | [3] 8.1% | [4] -9.95% | [5] 0.25% | [6] 22.8%

COC1OC(COS(=O)(=O)c2ccc(C)cc2)C(N(C)C(C)=O)C1OS(=O)(=O)c1ccc(C)cc1 (stereo not drawn)
inactive: [1] 8.65% | [2] -8.3% | [3] 16.6% | [4] -2.3% | [5] 2.3% | [6] 0.65%

CN(C)C(=O)Sc1ccc(N(C)C)cc1
inactive: [1] -5.15% | [2] -17.9% | [3] -11.3% | [4] -25.2% | [5] 15.1% | [6] -23.2%

CN(C)CCNc1ccc2ncn3c4ccccc4c(=O)c1c23
inactive: [1] 13.4% | [2] -0.35% | [3] -4.95% | [4] 27.1% | [5] -0.1% | [6] 46.5%

CN(C)CCN=C1Nc2ccccc2C(=O)N2CSCC12 (stereo not drawn)
inactive: [1] -3.25% | [2] -1.95% | [3] -8.7% | [4] -1.25% | [5] -15.3% | [6] 17.3%

COCCCNc1nc(N)c(C#N)c(C#N)c1C#N
inactive: [1] 4.3% | [2] -6.15% | [3] 2.85% | [4] 3.45% | [5] 19.3% | [6] 22.2%

Cc1ccc(S(=O)(=O)c2ccccn2)cc1
inactive: [1] -37.2% | [2] -11.2% | [3] -9.35% | [4] -1.7% | [5] -13% | [6] -24.1%

COC(=O)C12CC3CC(CC(C(=O)O)(C3)C1)C2
inactive: [1] -10.2% | [2] -7.95% | [3] -4.8% | [4] -3.2% | [5] -1.65% | [6] -14.8%

Clc1cnc(/N=C/c2ccc(/C=N/c3ncc(Cl)cc3Cl)cc2)c(Cl)c1
inactive: [1] 13% | [2] -21.8% | [3] 6.05% | [4] 10% | [5] -5.8% | [6] 16.4%

COC(=O)CCc1cccnc1/C=N/O
inactive: [1] -26.9% | [2] -31.8% | [3] -11.8% | [4] 4.7% | [5] -11.7% | [6] -17.4%

Cc1cccc2sc(=S)[nH]c12
inactive: [1] 35% | [2] 18.6% | [3] 28.9% | [4] 19.9% | [5] 29.8% | [6] 30.6%
